This passage reports log2 fold change results from the supplement of paper PMC10849652.

About 7,900 targets were measured; listed, in parts, are those with a hit and a random draw of the rest. About 0.6% of all pairs of compound and target were hits. Unmarked numbers belong to inactive results.

Chain of UniProt Q9GZR1 (Q9GZR1 whole entry, looked up): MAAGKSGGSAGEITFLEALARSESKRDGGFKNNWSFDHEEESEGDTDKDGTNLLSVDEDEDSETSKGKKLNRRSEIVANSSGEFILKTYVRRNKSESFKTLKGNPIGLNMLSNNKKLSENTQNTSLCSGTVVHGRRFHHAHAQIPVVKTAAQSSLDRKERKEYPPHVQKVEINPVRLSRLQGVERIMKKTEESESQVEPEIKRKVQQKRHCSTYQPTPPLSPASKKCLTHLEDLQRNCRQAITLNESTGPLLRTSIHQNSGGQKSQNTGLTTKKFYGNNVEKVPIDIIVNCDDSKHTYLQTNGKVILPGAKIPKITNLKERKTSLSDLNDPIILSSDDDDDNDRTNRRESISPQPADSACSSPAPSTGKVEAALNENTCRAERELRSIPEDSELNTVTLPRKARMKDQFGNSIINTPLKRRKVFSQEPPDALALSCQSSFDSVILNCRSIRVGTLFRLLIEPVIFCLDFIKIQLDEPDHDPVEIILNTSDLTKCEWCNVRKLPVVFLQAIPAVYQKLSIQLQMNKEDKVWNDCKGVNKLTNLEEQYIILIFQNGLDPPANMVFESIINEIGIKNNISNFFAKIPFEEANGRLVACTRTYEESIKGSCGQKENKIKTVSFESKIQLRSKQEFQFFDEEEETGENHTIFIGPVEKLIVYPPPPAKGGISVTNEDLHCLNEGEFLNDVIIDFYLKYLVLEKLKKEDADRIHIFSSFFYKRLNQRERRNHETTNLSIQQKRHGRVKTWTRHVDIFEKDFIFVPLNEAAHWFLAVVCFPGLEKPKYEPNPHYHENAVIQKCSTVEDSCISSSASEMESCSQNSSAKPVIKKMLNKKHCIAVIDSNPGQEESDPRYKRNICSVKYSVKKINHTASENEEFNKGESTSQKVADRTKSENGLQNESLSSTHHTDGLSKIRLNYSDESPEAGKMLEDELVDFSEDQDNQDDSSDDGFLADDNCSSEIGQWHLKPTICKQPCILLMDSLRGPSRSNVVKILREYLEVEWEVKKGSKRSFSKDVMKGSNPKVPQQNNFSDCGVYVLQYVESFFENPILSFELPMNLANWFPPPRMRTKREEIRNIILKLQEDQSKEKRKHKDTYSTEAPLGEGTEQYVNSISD
Chain of UniProt Q5PRF9 (Q5PRF9 whole entry, looked up): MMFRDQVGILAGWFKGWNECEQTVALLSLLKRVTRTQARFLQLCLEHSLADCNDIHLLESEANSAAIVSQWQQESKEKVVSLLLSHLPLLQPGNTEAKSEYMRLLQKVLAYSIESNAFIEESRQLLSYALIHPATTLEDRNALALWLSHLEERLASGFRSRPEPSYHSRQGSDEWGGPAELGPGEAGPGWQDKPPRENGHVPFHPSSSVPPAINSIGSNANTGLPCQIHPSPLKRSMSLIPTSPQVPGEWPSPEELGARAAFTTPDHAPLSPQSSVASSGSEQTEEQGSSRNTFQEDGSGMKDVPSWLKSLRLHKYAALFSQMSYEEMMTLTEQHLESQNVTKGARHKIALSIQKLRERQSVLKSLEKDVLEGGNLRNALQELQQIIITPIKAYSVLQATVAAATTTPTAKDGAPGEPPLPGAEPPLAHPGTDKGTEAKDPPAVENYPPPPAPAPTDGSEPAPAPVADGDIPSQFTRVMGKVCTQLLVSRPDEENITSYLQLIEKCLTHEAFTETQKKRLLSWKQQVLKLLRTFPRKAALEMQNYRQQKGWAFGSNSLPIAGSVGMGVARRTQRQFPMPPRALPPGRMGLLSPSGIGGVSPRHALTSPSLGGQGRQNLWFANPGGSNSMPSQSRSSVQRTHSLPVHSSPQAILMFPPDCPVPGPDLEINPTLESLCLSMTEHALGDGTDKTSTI
Chain of UniProt Q9Y6Y8 (Q9Y6Y8 whole entry, looked up): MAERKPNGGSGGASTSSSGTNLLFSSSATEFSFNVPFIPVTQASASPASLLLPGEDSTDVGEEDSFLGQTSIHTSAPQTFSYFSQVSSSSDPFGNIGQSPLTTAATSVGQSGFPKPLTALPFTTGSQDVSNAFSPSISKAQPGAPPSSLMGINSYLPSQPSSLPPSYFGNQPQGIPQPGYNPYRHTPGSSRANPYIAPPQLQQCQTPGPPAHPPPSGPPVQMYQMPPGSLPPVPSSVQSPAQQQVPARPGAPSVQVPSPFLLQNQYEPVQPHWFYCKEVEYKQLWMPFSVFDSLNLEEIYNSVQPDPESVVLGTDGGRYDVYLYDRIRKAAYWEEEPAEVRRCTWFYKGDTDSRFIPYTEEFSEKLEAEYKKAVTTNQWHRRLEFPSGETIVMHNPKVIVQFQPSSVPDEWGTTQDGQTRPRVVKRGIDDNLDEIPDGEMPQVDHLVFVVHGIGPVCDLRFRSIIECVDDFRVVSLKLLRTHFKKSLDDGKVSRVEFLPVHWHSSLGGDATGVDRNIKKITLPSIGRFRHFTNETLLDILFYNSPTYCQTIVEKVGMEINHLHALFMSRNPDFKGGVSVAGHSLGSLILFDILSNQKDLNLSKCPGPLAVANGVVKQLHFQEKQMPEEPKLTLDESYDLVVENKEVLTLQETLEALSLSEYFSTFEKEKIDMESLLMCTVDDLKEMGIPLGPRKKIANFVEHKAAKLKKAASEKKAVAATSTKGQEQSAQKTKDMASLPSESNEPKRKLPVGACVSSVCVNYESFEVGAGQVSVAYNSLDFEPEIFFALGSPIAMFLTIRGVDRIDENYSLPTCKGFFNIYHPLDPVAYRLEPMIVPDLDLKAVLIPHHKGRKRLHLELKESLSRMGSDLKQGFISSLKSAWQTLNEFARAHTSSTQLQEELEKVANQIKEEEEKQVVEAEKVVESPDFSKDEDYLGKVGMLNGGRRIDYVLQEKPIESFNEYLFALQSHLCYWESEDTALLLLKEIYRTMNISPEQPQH
Chain of UniProt Q86VR2 (Q86VR2 whole entry, looked up): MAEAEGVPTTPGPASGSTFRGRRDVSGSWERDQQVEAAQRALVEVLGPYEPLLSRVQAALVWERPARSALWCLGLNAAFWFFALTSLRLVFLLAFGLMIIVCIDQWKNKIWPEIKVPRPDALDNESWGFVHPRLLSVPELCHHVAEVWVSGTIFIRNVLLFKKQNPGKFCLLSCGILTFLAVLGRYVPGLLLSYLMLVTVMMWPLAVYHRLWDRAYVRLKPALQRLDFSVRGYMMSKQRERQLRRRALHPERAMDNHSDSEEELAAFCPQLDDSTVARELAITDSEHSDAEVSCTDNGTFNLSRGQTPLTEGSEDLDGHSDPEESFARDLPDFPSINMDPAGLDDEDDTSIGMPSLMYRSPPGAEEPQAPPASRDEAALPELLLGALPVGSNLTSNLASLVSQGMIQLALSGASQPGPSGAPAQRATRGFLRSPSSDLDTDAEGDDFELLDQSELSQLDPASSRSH
Chain of UniProt Q6NT16 (Q6NT16 whole entry, looked up): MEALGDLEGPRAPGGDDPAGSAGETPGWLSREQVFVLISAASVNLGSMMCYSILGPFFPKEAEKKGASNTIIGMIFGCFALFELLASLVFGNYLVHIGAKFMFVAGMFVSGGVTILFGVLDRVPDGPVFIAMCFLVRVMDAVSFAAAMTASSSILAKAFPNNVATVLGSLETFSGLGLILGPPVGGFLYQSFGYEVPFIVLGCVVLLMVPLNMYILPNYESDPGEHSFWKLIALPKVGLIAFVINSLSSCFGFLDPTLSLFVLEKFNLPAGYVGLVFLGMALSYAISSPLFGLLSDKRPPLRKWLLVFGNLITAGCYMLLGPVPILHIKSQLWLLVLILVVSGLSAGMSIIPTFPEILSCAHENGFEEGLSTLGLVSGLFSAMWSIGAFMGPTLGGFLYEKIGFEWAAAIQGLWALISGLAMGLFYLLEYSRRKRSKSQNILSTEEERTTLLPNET
Chain of UniProt O00767 (O00767 whole entry, looked up): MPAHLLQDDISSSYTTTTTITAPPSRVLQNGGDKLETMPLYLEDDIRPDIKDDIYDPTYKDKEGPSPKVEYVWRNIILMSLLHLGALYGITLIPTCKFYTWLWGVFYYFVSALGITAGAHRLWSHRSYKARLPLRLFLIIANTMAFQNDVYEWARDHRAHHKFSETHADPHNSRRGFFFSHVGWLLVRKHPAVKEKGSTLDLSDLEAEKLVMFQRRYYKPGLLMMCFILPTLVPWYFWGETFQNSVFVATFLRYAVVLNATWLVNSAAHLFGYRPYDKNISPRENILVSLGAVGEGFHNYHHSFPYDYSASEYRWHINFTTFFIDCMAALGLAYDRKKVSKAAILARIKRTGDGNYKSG
Chain of UniProt Q96ER3 (Q96ER3 whole entry, looked up): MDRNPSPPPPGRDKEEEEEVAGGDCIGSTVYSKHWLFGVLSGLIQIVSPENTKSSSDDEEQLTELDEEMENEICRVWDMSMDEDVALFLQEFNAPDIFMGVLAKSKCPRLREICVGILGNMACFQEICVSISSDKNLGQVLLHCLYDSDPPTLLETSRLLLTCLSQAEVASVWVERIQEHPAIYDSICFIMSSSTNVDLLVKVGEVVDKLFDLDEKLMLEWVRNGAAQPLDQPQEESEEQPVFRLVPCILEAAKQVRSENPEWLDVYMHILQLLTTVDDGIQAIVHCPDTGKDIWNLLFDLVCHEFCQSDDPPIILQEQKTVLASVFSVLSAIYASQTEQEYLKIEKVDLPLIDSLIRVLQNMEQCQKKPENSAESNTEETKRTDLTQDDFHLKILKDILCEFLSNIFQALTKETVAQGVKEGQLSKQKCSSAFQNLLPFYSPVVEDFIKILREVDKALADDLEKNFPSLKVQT
Chain of UniProt Q9NQG5 (Q9NQG5 whole entry, looked up): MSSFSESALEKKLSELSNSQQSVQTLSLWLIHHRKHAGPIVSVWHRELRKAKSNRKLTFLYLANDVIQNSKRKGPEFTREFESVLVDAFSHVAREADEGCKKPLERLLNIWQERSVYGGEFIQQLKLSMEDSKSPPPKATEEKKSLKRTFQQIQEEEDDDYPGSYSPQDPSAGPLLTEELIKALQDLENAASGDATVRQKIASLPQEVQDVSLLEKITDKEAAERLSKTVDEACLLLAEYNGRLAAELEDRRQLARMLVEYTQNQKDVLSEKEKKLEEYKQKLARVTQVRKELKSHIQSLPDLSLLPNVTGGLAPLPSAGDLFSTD

Compound in the first experiment: Cc1ccc(NC(=O)c2ccc(CN3CC[C@H](N(C)C)C3)c(C(F)(F)F)c2)cc1Nc1nccc(-c2cncnc2)n1 [bafetinib]
The experiment can be described thus: log2 fold change, soluble protein after heating vs DMSO (PISA); higher = thermal stabilisation; K562 cells, 10 uM, 30 min; active = over 0.2 and 3.5 SD of the protein, either way, in both replicates (recomputed). Put shortly: (§1)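 For each measurement, 10 μM compound was applied for 30 min to K562 cells at 2×10^6 cells/mL. Aliquots were heated for 3 min across 48°C-58°C, pooled, and extracted in PBS with 0.5% NP-40 at 4°C; the supernatant after 21,000xg for 90 min was soluble protein. This was quantified by TMTpro 16plex LC-MS/MS with channel sums equalised, and thermal stability was reported relative to control samples from duplicates, on a log2 fold-change scale.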
In the case of SAMD4B (UniProt Q5PRF9), the log2 fold change is -0.436.
Consider SCD (UniProt O00767), for which the log2 fold change is -0.153.
On the same count and under the same terms, in the case of SEC23IP (UniProt Q9Y6Y8) it was -0.23; in that of SLC18B1 (UniProt Q6NT16), -0.071; in that of SAAL1 (UniProt Q96ER3), -0.102.
For the target SENP6 (UniProt Q9GZR1), the log2 fold change was 0.015.
On the same count and under the same terms, in the case of RPS12 (UniProt P25398) it was 0.112.
Consider RANBP2 (UniProt P49792), for which the log2 fold change was -0.092.
The same measure, in the same setting: as for RETREG3 (UniProt Q86VR2), the figure is -0.164.

Compound in the next experiment: Cc1cccc(CC(=O)N2CCc3c2ccc(-c2cn(C)c4ncnc(N)c24)c3F)n1
The description is as above. Put shortly: as §1
In the case of SIDT2 isoform 2 (UniProt Q8NBJ9), the log2 fold change was -0.025.
The same measure, in the same setting: in the case of ROR2 (UniProt Q01974) it was 0.052; in that of RAP1GDS1 isoform 5 (UniProt P52306), 0.07.
Still for that read-out and setting: in the case of SKP1 (UniProt P63208) it was 0.289 (active).
On the same count and under the same terms, in the case of REL (UniProt Q04864) it was 0.03.
As to SERINC3 (UniProt Q13530), the log2 fold change was -0.035.
Same read-out and setting: in the case of RPS9 (UniProt P46781) it was -0.001; in that of RB1CC1 (UniProt Q8TDY2), 0.014; in that of SAFB2 (UniProt Q14151), -0.018.
The same measure, in the same setting: in the case of RAB3IL1 (UniProt Q8TBN0) it was 0.034; in that of RPS6KA1 isoform 2 (UniProt Q15418), 0.081; in that of RPRD1B (UniProt Q9NQG5), 0.04.
On to RPS3 (UniProt P23396), for which the log2 fold change was -0.004.
The same measure, in the same setting: as for SEC24A (UniProt O95486), the figure is 0.041.
Turning to SCCPDH (UniProt Q8NBX0), the log2 fold change was -0.046.
The same measure, in the same setting: as for RPS27A (UniProt P62979), the figure is 0.023; as for ROCK2 (UniProt O75116), -0.006; as for SACM1L (UniProt Q9NTJ5), -0.022.
Same read-out and setting: as for RPA1 (UniProt P27694), the figure is 0.019.
Regarding RNASEH2A (UniProt O75792), the log2 fold change is -0.303 (active).
On to RGS10 (UniProt O43665), for which the log2 fold change is 0.032.
On the same count and under the same terms, in the case of SDHAF2 (UniProt Q9NX18) it was 0.166.
With SEPTIN5 (UniProt Q99719), the log2 fold change is 0.021.
The same measure, in the same setting: in the case of SAMD4B (UniProt Q5PRF9) it was 0.125; in that of SCD (UniProt O00767), 0.109; in that of SEC23IP (UniProt Q9Y6Y8), 0.036.
Still for that read-out and setting: as for SLC18B1 (UniProt Q6NT16), the figure is 0; as for SAAL1 (UniProt Q96ER3), 0.047.
Turning to SENP6 (UniProt Q9GZR1), the log2 fold change was -0.015.
On the same count and under the same terms, as for RPS12 (UniProt P25398), the figure is 0.006.
For RANBP2 (UniProt P49792), the log2 fold change was 0.197.
RETREG3 (UniProt Q86VR2): the log2 fold change is -0.032.

Compound in a further experiment: Cc1cn(-c2cc(NC(=O)c3ccc(C)c(Nc4nccc(-c5cccnc5)n4)c3)cc(C(F)(F)F)c2)cn1 [nilotinib]
The description is as above. Put shortly:
as §1
For SIDT2 isoform 2 (UniProt Q8NBJ9), the log2 fold change is -0.005.
Turning to ROR2 (UniProt Q01974), the log2 fold change was 0.009.
Still for that read-out and setting: in the case of RAP1GDS1 isoform 5 (UniProt P52306) it was -0.077.
Same read-out and setting: in the case of SKP1 (UniProt P63208) it was 0.024; in that of REL (UniProt Q04864), -0.094; in that of SERINC3 (UniProt Q13530), 0.02.
Turning to RPS9 (UniProt P46781), the log2 fold change is 0.003.
The same measure, in the same setting: as for RB1CC1 (UniProt Q8TDY2), the figure is 0.009; as for SAFB2 (UniProt Q14151), -0.016; as for RAB3IL1 (UniProt Q8TBN0), -0.016.
Take RPS6KA1 isoform 2 (UniProt Q15418): the log2 fold change was -0.002.
On to RPRD1B (UniProt Q9NQG5), for which the log2 fold change was -0.036.
For RPS3 (UniProt P23396), the log2 fold change is -0.009.
For the target SEC24A (UniProt O95486), the log2 fold change is -0.126.
In the case of SCCPDH (UniProt Q8NBX0), the log2 fold change was 0.189.
On the same count and under the same terms, in the case of RPS27A (UniProt P62979) it was 0.056.
The same measure, in the same setting: as for ROCK2 (UniProt O75116), the figure is -0.05.
For the target SACM1L (UniProt Q9NTJ5), the log2 fold change was 0.044.
Regarding RPA1 (UniProt P27694), the log2 fold change is -0.051.
On the same count and under the same terms, as for RNASEH2A (UniProt O75792), the figure is -0.025; as for RGS10 (UniProt O43665), -0.057.
On to SDHAF2 (UniProt Q9NX18), for which the log2 fold change was -0.02.
Take SEPTIN5 (UniProt Q99719): the log2 fold change was -0.011.
Turning to SAMD4B (UniProt Q5PRF9), the log2 fold change is -0.167.
For the target SCD (UniProt O00767), the log2 fold change is -0.063.
SEC23IP (UniProt Q9Y6Y8): the log2 fold change was -0.017.
The same measure, in the same setting: as for SLC18B1 (UniProt Q6NT16), the figure is -0.024; as for SAAL1 (UniProt Q96ER3), -0.042.
The same measure, in the same setting: in the case of SENP6 (UniProt Q9GZR1) it was 0.007.
The same measure, in the same setting: as for RPS12 (UniProt P25398), the figure is 0.002; as for RANBP2 (UniProt P49792), -0.05.
With RETREG3 (UniProt Q86VR2), the log2 fold change was 0.015.
